Rows were chosen to be rich in hits. Some 19% of all compounds tested hit in one or more screens of this group.
Pf growth 48h – inhibits P. falciparum growth in the first generation, 48 h. Potency, µM (doses to about 28.7 µM), inactives show at the highest dose activity change, negative = inhibition, hits mostly inhibitors. P. falciparum luciferase growth in erythrocytes, 48 h. 310,000 compounds, 5.9% hits; further: potency means the concentration at half of the fitted maximal effect; on the % scale 0 is the no-effect control and ±100 the full control effect
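Read-out is firefly luciferase luminescence from an integrated reporter in P. falciparum, so falling signal marks reduced parasite growth. Infected erythrocytes were at 2% hematocrit and 0.1% parasitemia (final) in Albumax-supplemented RPMI 1640.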
Pf growth 96h – P. falciparum growth inhibition at 96 hour, primary screen for plastid delayed-death inhibitors; P. falciparum luciferase reporter growth, 96 h; Potency, µM (highest dose often 28.7 µM), for inactives: at the top dose activity change, negative = inhibition, actives largely listed as inhibitors; 320,000 compounds, 6.9% hits; further: potency means the concentration at half of the fitted maximal effect; on the % scale 0 is the no-effect control and ±100 the full control effect
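Delayed-death screen, second-generation endpoint: infected erythrocytes, 2% hematocrit, 0.05% parasitemia final; 96 hours at 37 C, 5% CO2; luciferase detection reagent; luminescence decrease equals reduced growth.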
Cycloheximide cs – counter-screen for Shiga toxin inhibitors: cycloheximide protein synthesis inhibition. cell reporter, cycloheximide protein synthesis inhibition counterscreen. max response, %. 300,000 compounds, 12% hits. AID 2314; in the data active means max response mostly above about 13%, no sharp cut-off; inactive means mostly below about 14%; further: read at 38.3 µM for the half of the compounds with a filed dose; 0% is about no effect
LASV entry inh – blocks Lassa virus binding to or entry into cells; Lassa virus pseudotype entry inhibition, cell reporter; 300,000 compounds, 1.2% hits; AID 540256; Potency, µM (highest dose often 37.9 µM), inactives show at the top dose activity change, negative = inhibition, usual class: inhibitors; calls by dose curve; tested in HEK293 cells; further: potency means the concentration at half of the fitted maximal effect; on the % scale 0 is the no-effect control and ±100 the full control effect; nearly all actives have a fitted effect of over 50% in size
Marburg entry inh – inhibitors of Marburg virus binding or cell entry. Marburg virus pseudotyped entry inhibition, cell reporter. Potency, µM (doses to about 37.8 µM), for the others: at the top dose activity change, negative = inhibition, actives largely listed as inhibitors. 300,000 compounds, 1.8% hits; calls by dose curve; tested in HEK293 cells; further: potency means the concentration at half of the fitted maximal effect; on the % scale 0 is the no-effect control and ±100 the full control effect
Shiga inhibitor – Shiga toxin inhibition. Vero cells, Shiga toxin protein synthesis inhibition reporter. inhibition, % at 38.7 µM. 290,000 compounds, 9.2% hits. AID 2315; in the data active means inhibition mostly above about 28%, no sharp cut-off; inactive means mostly below about 43%; further: 0% is about no effect
Numbers without * were called inactive; ? = inconclusive; . = no result shown; [ ] = another dose, or the depositor's remark. Unless noted, the call rests on the fitted dose curve; in most records, active means well fitted inhibition curve with a large enough effect; inconclusive means small, poorly fitted or top-dose-only effect, or another doubt; inactive means no such curve, though single readings can be large or run the other way.

SMILES	Pf growth 48h	Pf growth 96h	Cycloheximide cs	LASV entry inh	Marburg entry inh	Shiga inhibitor
O=C(Cn1cnc2ccccc21)c1ccc(Cl)cc1	-20%	83%	28*	1%	20%	48
COc1ccc(/C=N/N2C(=O)CN(C(=O)c3ccccc3)C2c2ccc(OC)cc2)cc1 (stereo not drawn)	?	-23%	-3	.	.	3
Cc1ccc(SCC(c2ccccc2)N2CCN(CCc3ccccc3)CCC2=O)cc1 (stereo not drawn)	.	.	48*	.	.	35*
COc1ccc(-c2cn3c4c(sc3n2)CCCC4)cc1	.	-23%	36*	7%	4%	36
COc1ccc(CC(NC(C)=O)C(=O)NC2CCN(S(=O)(=O)c3ccccc3)CC2)cc1OC (stereo not drawn)	1%	5.2µM*	-4	-19%	-3%	16
CNC(C)C#Cc1ccc2oc3cccc(OC)c3c(=O)c2c1 (stereo not drawn)	22%	89%	36*	.	.	45*
CCCC(=O)C1=C(O)C(C(=O)OC)C(C)(C)CC1=Nc1cccc2ccccc12 (stereo not drawn)	5.2µM*	-27%	6	?	?	3
CCOc1cc2c(cc1OCC)-n1cccc1C(c1ccc(OC(F)F)cc1)NC2 (stereo not drawn)	13µM*	36%	-4	.	.	-6
C/C(=N\NC(=O)C1CC1)c1ccc(Cl)cc1	?	5.2µM*	-3	-8%	11%[46.1 µM]	-3
CN(C)c1nc(NCc2ccccc2)nc(N/N=C/c2ccc(Cl)cc2Cl)n1	?	9.3µM*	-2	-18%	?	-5
CN(C)C(CNC(=O)CSC(=S)N1CCCC1)c1ccccc1 (stereo not drawn)	.	.	.	11%	-29%	.
O=C(Nc1cccc2ccccc12)c1cn(-c2ccccc2)nc1-c1cccs1	18%	-1%	10	17%	-6%	3
O=[N+]([O-])c1ccc2c(c1)N([O-])C1(CCCCC1)[N+]2=O	?	-29%	0	4%	-10%[46.1 µM]	19
O=c1c2c(-c3ccccc3)csc2nc2c3ccccc3c(NCCN3CCOCC3)nn12	3.3µM*	1.2µM*	-8	?	?	-28
Fc1ccccc1-c1nc2ncccc2o1	42%	24%	23*	?	-4%[46.1 µM]	58*
COCCCn1c(SCC(=O)NCc2ccco2)nc2sc3c(c2c1=O)CCC3	?	3%	-6	4%	-14%	-37
CCOC(=O)CN1C(=O)S/C(=C/C=C/c2ccc(N(C)C)cc2)C1=O	105%	-14%	30*	-2%	?	15
Cc1cccc(N2CC(O)(c3cccs3)[N+]3=C2CCCC3)c1 (stereo not drawn)	1%	-72%	-3	8%	-13%[46.1 µM]	-5
Nc1ccc(NC(=O)NC2CCCCC2)cc1[N+](=O)[O-]	131%	136%	33*	16%[46.1 µM]	?	65*
CCOc1ccc(-c2n[nH]c(C)c2Oc2ccccc2OC)c(O)c1	4.1µM*	.	-2	?	?	-4
COc1ccc(SC[C@H](Cc2ccccc2)N2CC[C@@H](C)CCC2=O)cc1	12µM*	?	.	.	.	.
COc1ccc(N2CCN(C(=O)c3nn(C)c4c3CSc3ccccc3-4)CC2)cc1	.	.	.	13%[46.1 µM]	9%[46.1 µM]	.
CC(NC(=O)Nc1ccc(O)cc1)(C(F)(F)F)C(F)(F)F	?	?	-2	-21%	-4%	-5
COC(=O)CCC(=O)NNC(=O)CCCOc1ccc(Cl)cc1Cl	43%	0%	-3	-14%	-11%	-6
COC(=O)c1cccc(NC(=O)c2cnccn2)c1	45%	?	-1	?	2%	-3
SMILES	Pf growth 48h	Pf growth 96h	Cycloheximide cs	LASV entry inh	Marburg entry inh	Shiga inhibitor
CCc1ccc2c(c1)cc(CN(C(=S)Nc1ccccc1C)C1CC1)c1nnnn12	3.3µM*	?	-1	-19%	-8%	6
O=C(NCc1ccccc1)c1onc(CSc2ccc(F)cc2)c1C(=O)NCc1ccccc1	.	.	.	.	0%	.
COc1ccc(C(=O)Nc2ccc(N3CCN(C(=O)c4cccs4)CC3)cc2)cc1Br	?	9.3µM*	9	.	.	-2
O=C(Oc1c(Cl)cc(Cl)c2cccnc12)c1ccco1	?	.	5	?	?	-6
Cc1ccccc1CN(C)Cc1cc(=O)oc2c(C)c(C)ccc12	?	?	23*	2.8µM*	4µM*	49
CNC(=O)N(O)C1N(/N=C/c2cc(Br)ccc2O)C(=S)SC1(C)C (stereo not drawn)	0%[0.00184 µM]	4%	15*	.	.	36
Cc1ccc(NC(=S)N/N=C/c2ccc(Cl)c([N+](=O)[O-])c2)cc1	19%	.	-5	-15%	-24%	3
CCOC(=O)CNC(=O)C(CC(N)=O)NC(=O)OC(C)(C)C (stereo not drawn)	-7%	56%	8	.	.	31
COc1ccc(NC(=O)c2ccc(CN3CCc4ccccc4C3)cc2)c(OC)c1	-18%	-12%	-4	.	.	.
O=C(Nc1ccc(Cl)cc1)Nc1ccc(N2CCCC2)c(S(=O)(=O)Nc2ccccc2Cl)c1	?	?	-1	5µM*	1.6µM*	2
Nc1ccc(-c2nc3c(Cl)c(N)ccc3[nH]2)cc1	23%	?	15	-30%	?	78*
CSc1ncccc1C(=O)N(C)CC(=O)Nc1ccc(Cl)cc1	15%	22%	3	-16%[46.1 µM]	-18%[46.1 µM]	15
Cc1c(O)ccc2c(CN3CCN(Cc4ccccc4)CC3)cc(=O)oc12	0%	?	3	.	.	-3
CCOc1ccc(Nc2nc(N)c([N+](=O)[O-])c(NCc3ccccc3)n2)cc1	5.2µM*	?	19*	13%	?	34
O=C(c1cc2ccccc2oc1=O)N(Cc1cccs1)C1CCS(=O)(=O)C1 (stereo not drawn)	-3%	.	47*	16%	?	144*
COc1cc(/C=C/C(=O)NC(=O)c2ccccc2O)ccc1OC(C)=O	-20%	9.3µM*	33*	.	.	70*
CC(=O)OCC(=O)c1c[nH]c2ccccc12	18%	0%	13	.	.	19
CCOCCCNC(=S)Nc1ccc(Br)cc1Cl	?	-21%	12*	7%	0%[46.1 µM]	36
Cn1c(SCc2ccc(F)cc2)nnc1-c1ccccn1	59%	205%	39*	?	?	116*
COc1ccc(C2=NN(C(=O)c3ccccc3)C(c3ccc(OC)c(OC)c3)C2)c(O)c1 (stereo not drawn)	10µM*	10µM*	-4	-26%	2%	-4
COc1ccc(OC)c(NC(=O)CS(=O)(=O)c2cn(CC(=O)N3CCOCC3)c3ccccc23)c1	?	?	5	6%	0%	9
CCOC(=O)C1=C(C)OC(N)=C(C#N)C1c1ccc(O)c(OC)c1 (stereo not drawn)	.	?	-5	-1%	-9%	-11
CCCCOc1ccc(C(=O)N/N=C/c2ccc(OCCN3CCCCC3)c(OC)c2)cc1	12µM*	12µM*	13	?	?	32
CCCN1CCN(C(=O)c2oc3ccccc3c2NC(=O)COc2ccc(OC)cc2)CC1	?	?	3	.	.	-2
COc1ccccc1C(=O)Nn1cnc2ccccc2c1=O	74%	-9%	24*	?	14%	49*
CCOC(=O)CN1C(=O)S/C(=C/c2ccc3c(c2)n(C)c(=O)n3C)C1=O	-1%	8%	40*	-3%	3%	44*
